Reference: PubChem BioAssay (NCI)
Compounds without any hit were thinned out: in the full panel of roughly 79,000, 15% have a hit. Calls of active or inactive are those of the source. No stated cut-off is given here; in the data, active means growth inhibition above about 70%; inactive means the rest.

Test: NCI Yeast Anticancer Drug Screen. Data for the mlh1 rad18 strain (AID 175)
Details: S. cerevisiae mlh1 rad18 strain growth inhibition; at 50.0 µM; stronger effect = higher value
Summary of the method: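 Compound-treated yeast growth, normalised to vehicle controls. Strain bears defined DNA repair mutations.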

SMILES | growth inhibition
COc1nc2ccccc2s1 | 22.4% (inactive)
CCCCCCCCCCCCCCCCCCSC(=N)N | 27.9% (inactive)
CCC(=O)Oc1c(C)cc(O)c2ccccc12 | 27.7% (inactive)
C=CC(C)(C)n1cc(C2=C(O)C(=O)C(c3cn(C(C)(C)C=C)c4ccccc34)=C(O)C2=O)c2ccccc21 | -13.4% (inactive)
COC1OC(COC(C)=O)C(OC(C)=O)C(OC(C)=O)C1OC(C)=O (stereo not drawn) | 13.2% (inactive)
Nc1ncc([N+](=O)[O-])cn1 | -9.45% (inactive)
CC(=O)c1cccc(NS(=O)(=O)c2ccc(C)cc2)c1 | 35.9% (inactive)
COc1ccc(C(=O)C(=O)c2ccccc2)cc1 | 33.5% (inactive)
CN(C)CCOC(=O)Nc1ccc(Cc2ccc(NC(=O)OCCN(C)C)cc2)cc1 | 8.3% (inactive)
O=S(=O)(OCCOS(=O)(=O)c1ccccc1)c1ccccc1 | 50.7% (inactive)
CCOC(=O)C(=O)CC(=O)c1ccccc1 | 11.7% (inactive)
c1ccc(Nc2ccccn2)nc1 | -24.6% (inactive)
O=[N+]([O-])c1c(O)c(CNCCCO)cc(CNCCCO)c1O | 43.1% (inactive)
O=C(Nc1ccccc1)c1ccco1 | 11.2% (inactive)
C[n+]1cc2cc3c(cc2c2ccccc21)OCO3 | 39.5% (inactive)
COc1ccc(C)cc1NC(=O)SC(C)C | 6.1% (inactive)
Cc1ccc([N+](=O)[O-])c(C)n1 | 23.4% (inactive)
O=C(CCl)Nc1ccccc1SCc1cc(Cl)cc2c1OCOC2 | -8.9% (inactive)
CCOC(=O)c1ccc(NC(C)=O)o1 | 11.1% (inactive)

SMILES | growth inhibition
COc1cc(OC)c2cc(C(=O)c3ccc(C#N)cc3)c(=O)oc2c1 | 32.2% (inactive)
CCN1CCCC(N2c3ccccc3Sc3ccccc32)C1 (stereo not drawn) | -4% (inactive)
Cc1cc(NC(=O)c2ccccc2)c(Cl)cc1N | -7.95% (inactive)
CCC1CCC(C)NC1 (stereo not drawn) | 21.8% (inactive)
CSc1cnc2ccccc2n1 | -3.9% (inactive)
CC(O)C(F)(F)C(F)(F)C(F)(F)F (stereo not drawn) | 20.8% (inactive)
C=CC1=NC(C)(C)CC(C)O1 (stereo not drawn) | 9.75% (inactive)
Cn1/c(=N\N=C\c2ccccc2OCCO)sc2ccccc21 | 4.3% (inactive)
CN(C)c1ccc2c(N(C)C)cc(N(C)C)nc2c1 | -12% (inactive)
NC(CO)(CO)c1ccccc1 | 29.9% (inactive)
O=C(c1ccccc1)c1ccc(-c2ccc(O)cc2)cc1 | -8% (inactive)
Oc1cc(O)c2c(c1)O[C@H](c1ccc(O)c(O)c1)[C@@H](O)C2 | -18.1% (inactive)
NNc1ncccn1 | -0.75% (inactive)
O=CNCCc1ccccc1 | 2.35% (inactive)
CCOC(=O)C1(N)CCCCC1 | 11.8% (inactive)
O=S1(=O)c2ccccc2Oc2ccccc21 | -14.6% (inactive)
Cc1ccc(C)c2c1CCC2=O | 13.3% (inactive)
Cc1c(Cl)cccc1N=C=S | 8.7% (inactive)
NC(CSSCC(N)C(=O)O)C(=O)O (stereo not drawn) | -2.05% (inactive)
